# Compound activity from PubChem.
# Shown are actives, neighbours in structure and some others; about 2.2% of the full set was active somewhere.
# FAS-TE inh = blocks the thioesterase domain of human fatty acid synthase; inhibition, % at 15 µM; AID 602261; recombinant FAS-TE, OMFH fluorogenic substrate, fluorescence endpoint; 360,000 tested, 0.67% active; P49327;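 active = compounds whose normalised, plate-corrected inhibition of enzyme fluorescence in the single-dose primary screen is 50% or more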;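 note: 0% = DMSO with enzyme and 100% = substrate without enzyme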
# H9c2 protect = protects H9c2 cardiomyocytes from peroxide injury. 360,000 tested, 0.63% active. H2O2 injury protection, ATPLite, 2 h. AID 588492. protection from H2O2 cell death, % at 20 µM;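 active = compounds giving at least 50% protection of heart cells from peroxide-induced death in the single-dose screen, raw or plate-pattern-corrected value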;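 note: 0% = DMSO wells with peroxide and 100% = DMSO wells without peroxide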
# PLC-beta3 inh = PLC-beta3 (human) inhibition, primary screen | 370,000 tested, 0.18% active | Q01970 | AID 720704 | inhibition, % at 12.2 µM | Purified PLC-beta3, fluorogenic substrate, fluorescence; in the data active = inhibition above about 11%;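 note: 0% = median of compound wells on plate and 100% = full blocker control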
# PLC-gamma1 inh = blocks human PLC-gamma1 enzyme activity. purified PLC-gamma1, fluorogenic substrate, fluorescence. inhibition, % at 12.2 µM. AID 720700. P19174. 370,000 tested, 0.84% active; in the data active = inhibition above about 9.5%
# * marks the source's active call; other numbers are inactive results; i = inactive; / = no result shown; ! = not confirmed by another sample.
SMILES,FAS-TE inh,H9c2 protect,PLC-beta3 inh,PLC-gamma1 inh
Cc1ccccc1S(=O)(=O)N(C)C[C@H]1OCc2cnnn2CCCC(=O)N([C@H](C)CO)C[C@@H]1C,/,/,-2,1
COc1ccc([N+](=O)[O-])cc1NC(=O)c1ccc(C)o1,12,-1,6,8
Cc1cc(C)c2c(N)c(C(=O)N/N=C/c3cccnc3)sc2n1,-3,66*,-74,-49
COc1ccc(C(=S)N2CCN(c3ccccc3Cl)CC2)cc1OC,9,5,-7,2
CCCc1cc(=O)oc2c(CNc3ccc(OCC)cc3)c(O)ccc12,4,59*,i,-428
Cn1nc(C(=O)Nc2nc(-c3ccccn3)cs2)c2ccccc2c1=O,-4,55*,-25,-23
COc1cccc(C(=O)N[C@H](C(=O)N2CCC[C@H]2C(=O)NC2CCCC2)C2CCCCC2)c1,/,/,2,4
O=C(NCc1n[nH]c(=O)c2ccccc12)C1CC(=O)N(c2ccc(Cl)cc2)C1 (stereo unspecified),-5,59*,1,-3
COC(=O)C1(C)NC(c2ccc(O)cc2)C2C(=O)N(c3ccc(F)cc3)C(=O)C21 (stereo unspecified),-4,1,3,15*
CC1(C(=O)NS(=O)(=O)c2ccccc2OC(F)(F)F)CCN1C(=O)c1ccccc1 (stereo unspecified),-7,1,-1,-2
Cc1ccc(NC(=O)c2ccc(S(=O)(=O)N3CCOCC3)cc2)cc1,-4,-3,-3,3
O=C(CNC(=O)c1ccccc1)OCc1cccc([N+](=O)[O-])c1,-7,10,-1,3
O=C(OCc1nnc(-c2ccc(Cl)cc2)o1)c1ccncc1,-4,2,-4,-4
CCCCOc1ccc(C(=O)NC2CCCCN(Cc3ccccc3C)C2=O)cc1 (stereo unspecified),/,/,1,2
CCc1c(-c2cccc(Br)c2)ncn1CCc1ccccc1OC,/,/,1,0
COc1nnc(-c2ccc(C)c(S(=O)(=O)NCCO)c2)c2ccccc12,-5,62*,3,1
CSc1ccc(CNC(=O)C2(C)CCCN(C(C)C)C2)cc1 (stereo unspecified),-5,1,0,-2
CC(C)(C)c1ccc(-c2nnc3n2N=C(c2ccc4ccccc4c2)CS3)cc1,/,/,-3,4
NC(=O)c1ccc(N=C2C(=O)Nc3ccc([N+](=O)[O-])cc32)cc1,-4,9,-4,11*
Fc1cccc(-n2cc(-c3ccccc3)c3c(=S)nc[nH]c32)c1,21,64*,-9,0
CCOC(=O)CC1C(=O)NCCN1c1nc2ccc(C)cn2c(=O)c1/C=C1\SC(=S)N(CC(C)C)C1=O (stereo unspecified),-122,2,/,/
CCOC(=O)c1ccccc1OCc1cc(/C=N/NC(=O)c2cccnc2)ccc1OC,2,55*,-17,-3
CCc1ccccc1NC(=O)c1cc(C)nn1-c1ccccc1,/,/,1,0
O=c1c2ccccc2c(C=NC2CCS(=O)(=O)C2)c(O)n1-c1ccccc1 (stereo unspecified),-5,3,-13,-13
COc1ccc(O)c(/C=N/Nc2nc(C)cc(-c3ccccc3)n2)c1,28,66*,-28,-11
SMILES,FAS-TE inh,H9c2 protect,PLC-beta3 inh,PLC-gamma1 inh
CCOC(=O)C1=C(C)NC(C)=C(C(=O)OCC)C1C(=O)OCC(=O)NC(C)C,-2,57*!,-84,-55
O=C1N[C@H](Cc2ccccc2)COC(=O)[C@@H](Cc2ccc(F)cc2)C/C=C\C[C@H]1CC(=O)N(CCO)Cc1ccccc1,17,58*,0,3
O=c1[nH]c(SCc2n[nH]c(=S)n2-c2ccccc2)nc2sc3c(c12)CCC3,-2,62*,-1,-1
O=C(CSc1nnc(Cc2cccs2)n1CCc1ccccc1)N1CCCc2ccccc21,10,67*,-1,2
C=CCN(CC#Cc1ccccc1)Cc1ccc(OC)cc1OC,/,/,0,-1
O=C(N/N=C/c1ccccc1O)c1cc[n+]([O-])cc1,-5,54*,-3,0
Cc1ccc(C(=O)O)cc1N=Cc1cc(Br)cc(Br)c1O,-8,77*,/,/
CN1C2=N[C@H](c3ccccc3Br)CC(=O)N2/C(=C\c2ccccc2)[C@@H]1c1ccccc1,/,/,4,6
Clc1nc2sccn2c1/C=N/n1cnc2ccccc21,8,66*,-4,2
C(=C\c1ccccc1)/CSc1nnc(Cc2cccs2)n1-c1ccccc1,/,/,-5,-2
O=c1c2ccccc2nc(-c2ccc(Cl)c(Cl)c2)n1O,-10,63*,0,-3
